Measured values taken from PubChem BioAssay AID652106 (National Center for Advancing Translational Sciences (NCATS), 2013).
The campaign covered roughly 370,000 compounds. About 500 (0.14%) were called active. A call without a number means that no potency is given here. Not shown: some 2% with an inconclusive outcome. The call rests on the fitted dose curve; in most records, active means well fitted activation curve with a large enough effect; inconclusive means small, poorly fitted or top-dose-only effect; inactive means no such curve, though single readings can be large or run the other way. For the sample, actives were picked, then their nearest neighbours and some compounds at random.

Assay: qHTS of alpha-syn Inhibitors; further: nearly all actives have a fitted effect of over 65% in size
Conditions: Yeast expressing alpha-synuclein, BacTiter-Glo, 24 h; Potency: growth rescue; series mostly up to 46.1 µM
Description: The goal of this project is to identify new chemical probes capable of reversing the toxicity associated with the Parkinson disease-related protein, alpha-synuclein. Compounds will be selected on their ability to restore growth in yeast cells expressing toxic levels of alpha-synuclein. These compounds will provide a complementary approach to deciphering the tangled mechanisms of toxicity and protection that we have uncovered through genome-wide genetic screens and are beginning to uncover in a large-scale proteomics analysis with mass spectroscopy. To this end, a miniaturized assay was developed to be screened against the Molecular Libraries Small Molecule Repository (MLSMR) to discover alpha-synuclein inhibitors. Please note that in the set-up this yeast-based assay compounds that inhibit as alpha-syn, have a read-out as activators. NIH Chemical Genomics Center [NCGC] NIH Molecular Libraries Probe Centers Network [MLPCN] MLPCN Grant: NS060957 Assay Submitter (PI): Susan Lindquist, Whitehead Institute/MIT
Dispense 2.5 microL yeast galactose medium per 1536-well plate, pin compound, dispense 2.5 microL alpha-synuclein expressing yeast in galactose medium at OD600=0.02 (pregrown in raffinose medium to mid-log phase) per well, incubate for 24 hr at 30 deg C, and cell growth will be measured using 5 microL of Bactiter/Glo reagent to entire plate and read using Luminescence Protocol in ViewLux.
Potency means the concentration at half of the fitted maximal effect.

| Compound | Potency |
| --- | --- |
| COc1ccc(CN2CCc3nc(Nc4ccccc4)ncc3C2)c(OC)c1OC | inactive |
| CCN1CCN(c2ccc(/C=C/c3ccnc4ccccc34)cc2)CC1 | inactive |
| O=c1cc(-c2ccccc2)[nH]c2nc(Cl)ccc12 | inactive |
| Nc1ncnc2nnsc12 | inactive |
| COc1ccc(C(C)(O)c2nc(-c3ccc(C)c(C)c3)cs2)cc1 (centres undefined) | 3.16 µM (active) |
| COc1cc2nc(N3CCCN(C)CC3)nc(NC(C)C)c2cc1OC | inactive |
| CCN(CC)c1ccc(S(=O)(=O)N2CCCCC2)cc1NC(=O)C1=COCCO1 | inactive |
| O=C(CSc1ncc(CO)n1Cc1ccc(Cl)cc1)NCc1ccc(F)cc1 | inactive |
| CC(=O)NC(=S)NNC(=O)c1ccc(Br)cc1 | 12.6 µM (active) |
| COc1ccc(C2Nc3ccc(NC(=O)COC(C)=O)cc3C(=O)N2Cc2ccccc2)cc1COc1ccc(NC(C)=O)cc1 (centres undefined) | inactive |
| Oc1ccccc1-c1nc2ccc(Cl)cn2c1Nc1ccc2c(c1)OCCO2 | inactive |
| Cc1ccc(CCNC(=O)c2ccc(CNS(=O)(=O)c3ccc(C)cc3)cc2)cc1 | inactive |
| O=C(c1ccc2c(=O)n(Cc3ccco3)c(=S)[nH]c2c1)N1CCCC1 | inactive |
| CS(=O)c1ccc(/C=C2\C=Cc3ccccc32)cc1 (centres undefined) | inactive |
| Cc1cccc(NC(=O)COC(=O)c2ccccc2OCc2cccc(Br)c2)c1 | inactive |
| CCc1ccc(NC(=O)CCS(=O)(=O)c2cc3c(cc2Cl)NC(=O)CO3)cc1 | inactive |
| Cc1ccc(S(=O)(=O)N2CCN(c3nc(-n4cnc5ccccc54)nc4ccccc34)CC2)cc1 | inactive |
| O=C(Nc1ccccc1C(F)(F)F)c1nc(S(=O)(=O)Cc2ccccc2F)ncc1Cl | inactive |
| CSc1ccc(C2C(C(=O)Nc3ccccc3)=C(C)Nc3nc4ccccc4n32)cc1 (centres undefined) | inactive |
| Cc1csc(NCC(=O)c2c[nH]c3ccccc23)n1 | inactive |
| OCc1cnc(SCc2ccc(F)cc2)n1Cc1ccc(F)cc1 | inactive |
| O=C(Nc1cccc2c1CCCC2)c1ccc(F)cc1 | inactive |
| CO[C@H]1O[C@@H]2O[C@@]3(C)CC[C@@H]4[C@@H](C)CC[C@@H]([C@H]1C)[C@@]24OO3 | inactive |
| CC(C)(C)c1ccc(C(=O)C[n+]2cccc3cc(Cl)ccc32)cc1 | inactive |
| CC(=O)N1CCN(CC(=O)Nc2ccc(C)c(F)c2)CC1 | inactive |

| Compound | Potency |
| --- | --- |
| O=C(CC(=O)c1cccnc1)c1ccccc1 | 15.8 µM (active) |
| CCC1(C)CC(=O)NC1=O (centres undefined) | inactive |
| Nc1ccc(/C=C/c2ccnc3ccccc23)c([N+](=O)[O-])c1 | inactive |
| Cc1ccc(C)c(N2CCN(C(=O)CCc3nc(-c4cccc(C(F)(F)F)c4)no3)CC2)c1 | inactive |
| ClC/C=C/C[n+]1ccccc1Cl | inactive |
| O=[N+]([O-])c1ccc(S(=O)(=O)N2CCN(c3nc(-c4ccccc4)nc4ccccc34)CC2)cc1 | inactive |
| COc1ccc(C(C)(NC(C)=O)c2nc(-c3ccc(S(C)(=O)=O)cc3)cs2)cc1 (centres undefined) | inactive |
| COc1ccc(-c2c(-c3ccc(OC)cc3O)nc(C)nc2C(F)(F)F)cc1 | inactive |
| C=C1C=C(C)n2ncc(C(=O)Nc3ccccc3O)c2N1 | inactive |
| CCc1ccc(NC(=O)CN2CCSc3ccc(S(=O)(=O)N4CCCC4)cc32)cc1 | inactive |
| C[C@@H]1C(c2ccc(F)cc2)=NN(c2ccc(Br)cc2)[C@H]1C(=O)N1CCOC1=O | 22.4 µM (active) |
| O=C(COC(=O)c1ccc(Oc2ccccc2)cc1)Nc1nnc(-c2ccccc2)o1 | 22.4 µM (active) |
| Cc1ccc(C(=O)CSc2nc(-c3ccccc3)nc3c2CCCC3)c(C)c1 | inactive |
| OC[C@@H]1O[C@H](n2cnc3c(SCc4ccccc4)ncnc32)[C@H](O)[C@H]1O | inactive |
| Cc1ccc(-c2nc3ccccn3c2Nc2ccc(F)cc2)o1 | inactive |
| O=[N+]([O-])c1ccccc1S(=O)(=O)Nc1cccc2cccnc12 | inactive |
| CCN(CC)c1ccc(/C=C/c2c(C)cnc3ccc(C)cc23)cc1 | inactive |
| CC(C)C[C@@H](COCc1ccc(Cl)cc1)N1CCN(C(=O)c2ccc(Cl)cc2Cl)CCC1=O | 15.8 µM (active) |
| S=c1[nH]c(=S)c2n[nH]nc2[nH]1 | inactive |
| Cc1cc(F)ccc1NC1(c2ccccc2)C(=O)c2ccccc2C1=O | inactive |
| CC(=O)c1cccc(-c2ccc(CN3C(CC(C)C)C(=O)N(Cc4cn(CC5CCCCC5)nn4)CCS3(=O)=O)cc2)c1 (centres undefined) | inactive |
| CC1(C)C=Cc2c(ccc(C(=O)/C=C/c3ccccc3)c2O)O1 | inactive |
| Cc1nn(C)c(Oc2ccc(Cl)cc2)c1C=O | inactive |
| CCOc1cc(C(=O)Nc2nnc3n2CCS3)cc(OCC)c1OCC | inactive |
| CCOc1n[nH]c(-c2ccccc2)n1 | inactive |

| Compound | Potency |
| --- | --- |
| O=C(COC(=O)c1ccccc1OCCOc1ccccc1)Nc1cccc(Br)c1 | inactive |
| O=C(CN1C(=O)COc2ccc(S(=O)(=O)N3CCCCCC3)cc21)N1CCN(c2cccc(C(F)(F)F)c2)CC1 | inactive |
| COc1cccc2c1C(=O)c1c(O)c3c(c(O)c1C2=O)CC(O)(C(C)=NNC(=O)c1ccc(Cl)c(Cl)c1)CC3OC1CC(N)C(O)C(C)O1 (centres undefined) | 28.2 µM (active) |
| CCOc1ccccc1C(=O)NC1(C(F)(F)F)NC(=O)N(CCc2ccc(OC)c(OC)c2)C1=O (centres undefined) | inactive |
| NS(=O)(=O)c1ccc(NC(=O)CSc2nnc3c(n2)[nH]c2ccccc23)cc1 | inactive |
| COc1cc(C(CC(=O)NCCC(C)C)N2Cc3ccccc3C2=O)cc(OC)c1OC (centres undefined) | inactive |
| OC(CBr)CN1CCCCC1 (centres undefined) | inactive |
| COc1ccc(-c2ccc(CN3C(CC(C)C)C(=O)N(Cc4cn(CC5CCCCC5)nn4)CCS3(=O)=O)cc2)cn1 (centres undefined) | inactive |
| COc1ccc(CNc2nc(-c3ccc(Cl)cc3)nn2S(=O)(=O)c2ccc(C)cc2)cc1 | inactive |
| CCCCNC(=O)Cn1c(SCc2cccc(Cl)c2)nc2ccncc21 | inactive |
| SCc1nc2ccc(Cl)cc2[nH]1 | inactive |
| O=C(CN1C(=O)COc2ccc(S(=O)(=O)N3CCOCC3)cc21)N1CCN(c2cccc(Cl)c2)CC1 | inactive |
| O=C(COC(=O)CSc1nnc(-c2ccc(Cl)cc2)o1)Nc1cc(Cl)cc(Cl)c1 | inactive |
| CCOC(=O)/C(=C\c1ccc([N+](=O)[O-])cc1)C(=O)c1cc(C(C)=O)c(Nc2ccccc2)s1 | inactive |
| O=C1O/C(=C\c2ccc(O)cc2)C(O)=C1c1ccc(O)cc1 | inactive |
| O=C(Nc1ccccc1)c1ccccc1OCc1ccccc1 | inactive |
| Cc1ccc(NC(=O)NCC(c2cccnc2)N2CCOCC2)cc1 (centres undefined) | 5.62 µM (active) |
| CCCCCCCNc1ccc(/C=C/c2ccnc3ccccc23)cc1 | inactive |
| Cc1cccc(-c2nnc(SC(C)C(=O)Nc3ccccc3)n2C)c1 (centres undefined) | inactive |
| c1ccc(Cn2nnc3c(N4CCCCC4)ncnc32)cc1 | inactive |
| CC1(C)Cc2ccccc2-c2c[nH]c(=O)n21 | inactive |
| CNC(=S)NNC(=O)c1ccc(N(C)C)cc1 | inactive |
| COc1ccc(C(C)(O)c2nc(-c3cc(F)cc(F)c3)cs2)cc1 (centres undefined) | inactive |
| CCOc1ccc(NC(=O)CSc2nnc3c(n2)[nH]c2ccc(S(=O)(=O)N4CCOCC4)cc23)cc1 | inactive |
| COc1ccc(Oc2cn[nH]c2-c2ccc(OC)cc2O)cc1 | 17.8 µM (active) |

| Compound | Potency |
| --- | --- |
| CN(C)CCCn1c(-c2ccc(Cl)cc2)csc1=Nc1ccccc1 | inactive |
| COc1ccc(/C=C/c2ccccn2)cc1OC | inactive |
| COc1ccc(/C=C/c2ccnc3ccccc23)cc1OC | inactive |
| CN(C)c1ccc(/C=C/c2sc3ccccc3[n+]2C)cc1 | inactive |
| COc1ccc(C(O)c2nc(-c3ccc4c(c3)OCO4)cs2)cc1 (centres undefined) | 22.4 µM (active) |
| Cc1cc(C)c2oc(-c3cccc(NC(=O)c4cccc(F)c4)c3C)nc2c1 | inactive |
| CCCS(=O)(=O)Nc1cccc(-c2cn3ccsc3n2)c1 | inactive |
| O=C(O)C1=C/C(=C/C=[N+]2c3cc(O)c(O[C@H]4OC(CO)[C@@H](O)[C@@H](O)[C@@H]4O)cc3C[C@@H]2C(=O)[O-])C[C@H](C(=O)O)N1 (some centres undefined) | inactive |
| COc1ccc(-c2nc3c(c(SCC(=O)Nc4ccc(C(=O)O)cc4)n2)Cc2ccccc2O3)cc1 | inactive |
| CN1CCN(/[N+]([O-])=N/Oc2ccc([N+](=O)[O-])cc2[N+](=O)[O-])CC1 | inactive |
| CN(C)C1=C2C=CC=CC2/C(=C2/C=Cc3ccccc32)C=C1 (centres undefined) | inactive |
| COc1ccc(CN(Cc2ccccc2)C(=O)c2ccc(O)cc2)cc1COc1ccc(NC(C)=O)cc1 | inactive |
| COc1ccc(OC)c(Nc2nc(-c3ccc(O)c(O)c3)cs2)c1 | 11.2 µM (active) |
| CSc1n[nH]c(-c2ccco2)n1 | inactive |
| O=C(c1cnn2c1NC(=C1CC1)C=C2C(F)F)N1CCc2ccccc2C1 | inactive |
| OC(Cc1ccc2ccccc2n1)c1ccc(Cl)c(Cl)c1 (centres undefined) | inactive |
| Cc1cccc(N(C)C(=O)CS(=O)(=O)c2cccc3nsnc23)c1 | inactive |
| CC(=O)c1c(Nc2ccccc2)sc(C(=O)c2ccccc2)c1C | inactive |
| Cc1[nH]c2ccccc2c1C(=O)C(=O)N(C)c1ccccc1 | inactive |
| CN(C)c1ccc(C=Nc2ccc(/C=C/c3ccnc4ccccc34)cc2)cc1 | inactive |
| CCN(CC)c1nc(C#N)nc(OC)n1 | inactive |
| CCc1ccccc1NC(=O)c1cnn(-c2ccc(F)cc2)c1C1CCNCC1 | inactive |
| CCOC(=O)c1ccc(NC(=O)C2CCN(S(=O)(=O)c3ccc4c(c3)CCCC(=O)N4)CC2)cc1 | inactive |
| CN(C)c1ccc(/C=N\Nc2ccc([N+](=O)[O-])cc2[N+](=O)[O-])cc1Cl | inactive |
